Measured values reported in PubChem BioAssay (NCATS).
Inconclusive results are not listed. Where a call stands in place of a potency, no number is given. The source made the active and inactive calls. Calls come from the whole dose curve; as a rule, active = well fitted curve in the direction sought with a large enough effect; inconclusive = small, poorly fitted or top-dose-only effect, or another doubt; inactive = no such curve, though single readings can be large; an effect the other way counts as inactive or inconclusive.

Key:
[1] = test system: Nanoluciferase (engineered Oplophorus gracilirostris luciferase); experiment: Primary Nanoluciferase (NLuc) qHTS assay for identification of artifact compounds. (AID 1845222); note: series mostly up to about 54 µM
Procedure, shortened: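 Luminescence read-out of secreted NLuc in S16 cell conditioned medium (1:55); compounds tested with 15 min RT preincubation, then Nano-Glo substrate 1:100, 5 min. % inhibition vs no-enzyme and DMSO controls, 4-parameter Hill fit.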

[2] = Primary redox qHTS assay for identification of artifact compounds. (AID 1845223); note: potency is the fitted concentration of half-maximal effect
Procedure, shortened: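 Redox-cycling detection via DTT (250 uM final) oxidation coupled to Amplex Red (25 uM)/HRP (250 mU/mL) in HBSS. 15 min preincubation plus 30 min after DTT, room temperature. Ex/Em 525/598 nm; 4-parameter Hill fit against DMSO and 10 uM DA3003.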

[3] = Quantitative High-Throughput drug screen in 47 multiple myeloma cell lines against the NCATS MIPE library collection: FR4_PLB cell viability assay (AID 1918924; note: nearly all actives have a fitted effect of over 35% in size; note: potency is the fitted concentration of half-maximal effect)
Procedure, shortened: (§1)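 qHTS of the MIPE 4.0 collection: 500 myeloma cells/well, 48 h drug exposure at 37C in 5% CO2, then CellTiter-Glo for 5 min at room temperature before luminescence reading.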

[4] = Quantitative High-Throughput drug screen in 47 multiple myeloma cell lines against the NCATS MIPE library collection: Delta47_JCRB cell viability assay (AID 1918925; note: nearly all actives have a fitted effect of over 45% in size; note: potency is the fitted concentration of half-maximal effect)
Procedure, shortened: (§2)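 We plated 500 myeloma cells per well, pinned in MIPE 4.0 compounds, and incubated for 48 hours at 37C. ATP was then quantified with CellTiter-Glo, with DMSO and media-only wells defining 100% and 0%.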

[5] = Quantitative High-Throughput drug screen in 47 multiple myeloma cell lines against the NCATS MIPE library collection: AMO1_DSMZ cell viability assay (AID 1918927; note: nearly all actives have a fitted effect of over 30% in size; note: potency is the fitted concentration of half-maximal effect)
Procedure, shortened: as §2

[6] = Quantitative High-Throughput drug screen in 47 multiple myeloma cell lines against the NCATS MIPE library collection: ARP1_JJKsccF8 cell viability assay (AID 1918928; note: nearly all actives have a fitted effect of over 40% in size; note: potency is the fitted concentration of half-maximal effect)
Procedure, shortened: (§3)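 500 cells/well; MIPE 4.0 library pinned in; 48 h, 37 °C, 5% CO2; CellTiter-Glo ATP luminescence. Controls: DMSO = 100% viability, medium only = 0%.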

[7] = Quantitative High-Throughput drug screen in 47 multiple myeloma cell lines against the NCATS MIPE library collection: ARD_JJKsccE7 cell viability assay (AID 1918929; note: potency is the fitted concentration of half-maximal effect)
Procedure, shortened: as §2

[8] = Quantitative High-Throughput drug screen in 47 multiple myeloma cell lines against the NCATS MIPE library collection: Karpas620_DSMZ cell viability assay (AID 1918959); note: nearly all actives have a fitted effect of over 30% in size; note: potency is the fitted concentration of half-maximal effect
Procedure, shortened: as §1

[9] = Quantitative High-Throughput drug screen in 47 multiple myeloma cell lines against the NCATS MIPE library collection: KMM1_JCRB cell viability assay (AID 1918960); note: nearly all actives have a fitted effect of over 30% in size; note: potency is the fitted concentration of half-maximal effect
Procedure, shortened: as §3

[10] = Quantitative High-Throughput drug screen in 47 multiple myeloma cell lines against the NCATS MIPE library collection: EJM_DSMZ cell viability assay (AID 1918926; note: nearly all actives have a fitted effect of over 30% in size; note: potency is the fitted concentration of half-maximal effect)
Procedure, shortened: as §2

| Structure (SMILES) | outcome [1] | Potency [2] | Potency [3] | Potency [4] | Potency [5] | Potency [6] | Potency [7] | Potency [8] | Potency [9] | Potency [10] |
| --- | --- | --- | --- | --- | --- | --- | --- | --- | --- | --- |
| FC(F)(F)c1ccc(Nc2nc3ccc(Oc4ccnc(-c5ncc(C(F)(F)F)[nH]5)c4)cc3[nH]2)cc1 | inactive | inactive | 18.7 µM (active) | 23.5 µM (active) | 16.6 µM (active) | 20.9 µM (active) | 14.8 µM (active) | 26.4 µM (active) | 18.7 µM (active) |  |
| Cn1cnc2c(F)c(Nc3ccc(Br)cc3F)c(C(=O)NOCCO)cc21 | inactive | inactive | inactive | inactive | 1.05 µM (active) |  | 0.0033 µM (active) | 0.0833 µM (active) |  | inactive |
| Cc1cncc2cccc(S(=O)(=O)N3CCCN(C(=O)CN)C[C@@H]3C)c12 | inactive | inactive |  | 23.5 µM (active) |  |  | 16.6 µM (active) |  | inactive | 23.5 µM (active) |
| Cn1cc(-c2ccc3ncc(Cc4ccc5ncccc5c4)n3n2)cn1 | inactive | inactive | inactive |  | 14.8 µM (active) |  | inactive | inactive |  | inactive |
| N[C@H]1CN(c2c(F)cc3c(=O)c(C(=O)O)cn(C4C[C@@H]4F)c3c2Cl)CC12CC2 (some centres undefined) | inactive | inactive | inactive | inactive | inactive | inactive | inactive | inactive | inactive | inactive |
| Cc1ccccc1C(=O)Nc1ccc(C(=O)N2CCCC(O)c3cc(Cl)ccc32)c(C)c1 (centres undefined) | inactive | inactive | inactive | inactive |  | inactive |  |  |  | 20.9 µM (active) |
| CN(C)CC(=O)N1CCC(c2ccc(NC(=O)c3ncc(C#N)[nH]3)c(C3=CCCCC3)c2)CC1 | inactive | inactive | inactive | 18.7 µM (active) | 7.43 µM (active) | inactive | 3.32 µM (active) | inactive | inactive | 18.7 µM (active) |
| CCc1ccc(C(=O)Nc2cc(CN3CCN(C)CC3)cc(C(F)(F)F)c2)cc1C#Cc1cnc2ccnn2c1 | inactive |  | 11.8 µM (active) | 13.2 µM (active) | 4.69 µM (active) | 5.9 µM (active) | 8.33 µM (active) |  | 6.62 µM (active) | 16.6 µM (active) |
| CC(C)(N)c1ccc(-c2nc3ccccc3nc2-c2ccccc2)cc1 | inactive | inactive |  | 5.9 µM (active) |  |  | 14.8 µM (active) | 10.5 µM (active) | 18.7 µM (active) | 23.5 µM (active) |
| Nc1ccn(C2CO[C@H](CO)O2)c(=O)n1 (some centres undefined) | inactive | inactive | inactive |  | inactive |  | inactive | inactive | inactive | inactive |
| O=C(O)c1ccc(Nc2ncc3c(n2)-c2ccc(Cl)cc2C(c2c(F)cccc2F)=NC3)cc1 | inactive | inactive | inactive | 0.935 µM (active) | 0.187 µM (active) | 0.0105 µM (active) |  |  |  | 23.5 µM (active) |
| CS(=O)(=O)N1CCc2c(-c3cnc(N)nc3)nc(N3CCOCC3)nc21 | inactive | inactive | 0.59 µM (active) | 0.148 µM (active) |  | 0.0418 µM (active) |  |  | 0.0662 µM (active) | 2.09 µM (active) |
| c1cncc(CN2CCC(n3ncc4c(N5CCOCC5)nc(-c5ccc6[nH]ccc6c5)nc43)CC2)c1 | inactive | inactive | 4.69 µM (active) | 0.743 µM (active) |  | 3.32 µM (active) |  | inactive |  | 5.9 µM (active) |
| c1ccc2c(Oc3nc(Nc4ccc(N5CCOCC5)cc4)c4ncn(C5CCCCC5)c4n3)cccc2c1 | inactive | inactive | inactive |  |  |  |  | inactive |  |  |
| FC(F)c1nc2ccccc2n1-c1nc(N2CCOCC2)nc(N2CCOCC2)n1 | inactive | inactive | 0.743 µM (active) | 0.0662 µM (active) | 0.209 µM (active) | 0.166 µM (active) |  |  |  |  |
| C[C@H]1[C@@H](OC(=O)CCC(=O)O)O[C@@H]2O[C@@]3(C)CC[C@@H]4[C@H](C)CC[C@@H]1[C@@]24OO3 | inactive | inactive | 11.8 µM (active) | 5.26 µM (active) | 0.833 µM (active) | 2.35 µM (active) | 1.48 µM (active) | 0.166 µM (active) | 0.332 µM (active) | 14.8 µM (active) |
| OCCNC1CCCc2c1[nH]c1ccc(-c3ccccc3)cc21 (centres undefined) | inactive | inactive | 18.7 µM (active) | 10.5 µM (active) | 16.6 µM (active) |  | 26.4 µM (active) | 23.5 µM (active) | 18.7 µM (active) |  |
| C[N+]1(C)[C@@H]2C[C@@H](OC(=O)C(O)(c3cccs3)c3cccs3)C[C@H]1[C@@H]1O[C@@H]12 | inactive | inactive | inactive | inactive | inactive |  | inactive | inactive | inactive | inactive |

| Structure (SMILES) | outcome [1] | Potency [2] | Potency [3] | Potency [4] | Potency [5] | Potency [6] | Potency [7] | Potency [8] | Potency [9] | Potency [10] |
| --- | --- | --- | --- | --- | --- | --- | --- | --- | --- | --- |
| COc1ccc(S(=O)(=O)Nc2cccnc2Nc2ccc(O)cc2)cc1 | inactive | inactive | 0.0264 µM (active) | 0.0264 µM (active) |  | 0.059 µM (active) |  |  |  | 0.296 µM (active) |
| Cc1coc2c1C(=O)C(=O)c1c-2ccc2c(C)cccc12 | inactive | 1.06 µM (active) | 20.9 µM (active) |  | inactive |  | inactive |  | inactive | 16.6 µM (active) |
| Cc1cnc(Nc2ccc(CN3CCOCC3)cc2)nc1Nc1cccc(S(=O)(=O)NC(C)(C)C)c1 | inactive | inactive | 2.64 µM (active) | 1.87 µM (active) |  | 3.32 µM (active) |  |  |  | 5.9 µM (active) |
| O=C(Nc1ccc(Oc2ccnc3[nH]ccc23)c(F)c1)c1cccn(-c2ccc(F)cc2)c1=O | inactive | inactive |  |  | inactive | inactive |  | inactive | 2.64 µM (active) |  |
| CN1CCc2c(c3ccccc3n2Cc2ccc(C(=O)NO)cc2)C1 | inactive | inactive | 18.7 µM (active) | 18.7 µM (active) |  | 18.7 µM (active) |  |  |  | 18.7 µM (active) |
| Oc1ccc([C@@H]2Oc3ccc(O)cc3[C@@H]3CCC[C@@H]32)cc1 | inactive | inactive |  |  | inactive |  | inactive |  | inactive |  |
| C[C@H](O)[C@@H]1C(=O)N2C(C(=O)O)=C(S[C@@H]3CN[C@H](CNS(N)(=O)=O)C3)[C@@H](C)[C@@H]12 | inactive |  | inactive | inactive |  | inactive | inactive | inactive | inactive | inactive |
| CCC[C@H]1C[C@H](C(=O)N[C@@H]([C@@H]2O[C@@H](SC)[C@@H](O)[C@@H](O)[C@@H]2O)[C@H](C)Cl)N(C)C1 | inactive | inactive | inactive |  | inactive | inactive |  | inactive |  | inactive |
| CC(C)n1cnc2c(NCCc3ccc(O)cc3)nc(-c3csc4ccccc34)nc21 | inactive | inactive | 20.9 µM (active) |  |  | 14.8 µM (active) |  |  | inactive | 5.9 µM (active) |
| CCCCOc1ccc(C(=O)Nc2ccc(F)cc2F)cc1 | inactive | inactive |  | inactive |  | inactive | inactive | inactive | inactive | inactive |
| Cc1ncc(-c2ccnc(Nc3ccc(S(C)(=O)=O)cc3)n2)n1C(C)C | inactive | inactive | 2.64 µM (active) | 2.35 µM (active) | 2.09 µM (active) | 2.96 µM (active) | 2.96 µM (active) | 3.72 µM (active) | 1.48 µM (active) | 2.96 µM (active) |
| CCc1nc(-c2cccc(C)c2)c(-c2ccnc(NC(=O)c3ccccc3)c2)s1 | inactive | inactive | 18.7 µM (active) |  |  |  | 20.9 µM (active) | 3.32 µM (active) |  |  |
| Nc1ccc(C(=O)Nc2cccc(-c3nc(N4CCOCC4)c4oc5ncccc5c4n3)c2)cn1 | inactive | inactive | 18.7 µM (active) | 0.935 µM (active) |  | 6.62 µM (active) | 1.66 µM (active) | 6.62 µM (active) | 0.418 µM (active) | 16.6 µM (active) |
| Oc1cc(-c2nc(-c3ccccc3)[nH]c2-c2ccncc2)ccc1Cl | inactive | inactive |  | 4.69 µM (active) | 5.26 µM (active) |  | 5.9 µM (active) | 5.9 µM (active) | 1.87 µM (active) | 18.7 µM (active) |
| CCN(CC)Cc1ccc2cc(COC(=O)Nc3ccc(C(=O)NO)cc3)ccc2c1 | inactive | inactive | 0.372 µM (active) | 0.526 µM (active) | 0.743 µM (active) | 0.59 µM (active) | 0.662 µM (active) |  | 0.469 µM (active) | 1.05 µM (active) |
| C[C@@H](Cc1cc2c(c(C(N)=O)c1)N(CCCO)CC2)NCCOc1ccccc1OCC(F)(F)F | inactive | inactive | inactive | 11.8 µM (active) | inactive | inactive |  |  |  |  |
| CCOC(=O)[C@@H](N)Cc1ccc(-c2cc(O[C@H](c3ccc(Cl)cc3-n3ccc(C)n3)C(F)(F)F)nc(N)n2)cc1 | inactive | inactive | 23.5 µM (active) | 23.5 µM (active) | 9.35 µM (active) | 14.8 µM (active) | 9.35 µM (active) | 9.35 µM (active) | 11.8 µM (active) | 18.7 µM (active) |
